G9a inh = qHTS Assay for Inhibitors of Histone Lysine Methyltransferase G9a; Histone-lysine N-methyltransferase EHMT2 (Homo sapiens), Q96KQ7; G9a H3K9 monomethylation, AlphaScreen, 2 h; Potency, µM (series often up to 102 µM), for the others: at the top dose activity, negative = inhibition, usual class: inhibitors; 350,000 tested, 8.8% active; AID 504332, 2011; also: potency is read from the fitted curve at half-maximal effect; % is scaled to controls: 0 for no effect and ±100 for the full control effect; nearly all actives have a fitted effect of over 75% in size
Target sequence (Q96KQ7 913-1193 limits assumed): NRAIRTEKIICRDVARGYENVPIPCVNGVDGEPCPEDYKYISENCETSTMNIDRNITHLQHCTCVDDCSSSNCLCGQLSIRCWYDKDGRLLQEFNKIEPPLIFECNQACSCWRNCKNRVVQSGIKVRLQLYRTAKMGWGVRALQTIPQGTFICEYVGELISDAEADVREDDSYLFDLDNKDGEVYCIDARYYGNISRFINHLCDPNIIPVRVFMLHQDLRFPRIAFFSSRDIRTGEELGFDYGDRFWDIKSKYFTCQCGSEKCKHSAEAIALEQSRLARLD
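Methyltransferase reactions run at room temperature for 2 h (20 nM enzyme, 500 nM biotin-H3K9 peptide, 20 uM SAM) after a 15 min compound preincubation; product detected by AlphaScreen beads and anti-H3K9me1 antibody.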
BAZ2B block = qHTS Assay for Inhibitors of BAZ2B. Bromodomain adjacent to zinc finger domain protein 2B (Homo sapiens), Q9UIF8. AlphaScreen BAZ2B-H3K14Ac peptide displacement. Potency, µM (series often up to 114 µM), without a hit: top-dose activity change, negative = inhibition, hits mostly inhibitors. 360,000 tested, 4.4% active. AID 504333, 2011; also: potency is read from the fitted curve at half-maximal effect; % is scaled to controls: 0 for no effect and ±100 for the full control effect; nearly all actives have a fitted effect of over 60% in size
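BAZ2B 50 nM plus b-H3(5-23)K14Ac 50 nM, PBS pH 7.4/0.01% Tween-20, 30 min RT; compound added (max 110 uM), 30 min RT; streptavidin donor/Ni-chelate acceptor beads 10 ug/mL final, 20 min dark; AlphaScreen read.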
HP1b binding inh = HTS for Inhibitors of HP1-beta Chromodomain Interactions with Methylated Histone Tails | 390,000 tested, 0.56% active | AlphaScreen HP1-beta / biotin-H3K9me3 peptide binding | Potency, µM (series often up to 114 µM), inactives show top-dose activity change, negative = inhibition, hits mostly inhibitors | AID 540317, 2011 | Chromobox protein homolog 1 (Homo sapiens), P83916; also: potency is read from the fitted curve at half-maximal effect; nearly all actives have a fitted effect of over 70% in size
Target sequence (P83916 whole entry, looked up): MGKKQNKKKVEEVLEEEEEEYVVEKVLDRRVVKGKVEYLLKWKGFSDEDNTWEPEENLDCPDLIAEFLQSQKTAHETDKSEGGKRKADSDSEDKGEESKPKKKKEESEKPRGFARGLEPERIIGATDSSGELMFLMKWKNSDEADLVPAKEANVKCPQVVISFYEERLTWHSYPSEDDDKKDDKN
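Compound inhibition of the preformed complex between 50 nM HP1-beta and 50 nM biotinylated H3K9me3 peptide was read by AlphaScreen. Buffer was PBS pH 7.4 with 0.01% Tween-20. Incubations ran 30 min at room temperature, with 10 ug/mL donor/acceptor beads.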
Six1-Eya2 inh = qHTS Assay for Inhibitors of the Six1/Eya2 Interaction. 360,000 tested, 0.56% active. Homeobox protein SIX1 (Homo sapiens) + Protein phosphatase EYA2 (Homo sapiens), …. AlphaScreen GST-Six1/His-Eya2 binding, biochemical; active compounds read low. activity change, % (concentration not given with the values); in the data active = activity change below about -65%; inconclusive = mostly about -30% to -63%; also: % is scaled to controls: 0 for no effect and ±100 for the full control effect
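Compounds are tested against tagged Six1 and Eya2 proteins bridged by glutathione donor and nickel acceptor beads; after a one-hour incubation at 37 °C without light, AlphaScreen emission is recorded.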
JMJD2A Tudor = qHTS Assay for Inhibitors of JMJD2A-Tudor Domain; Lysine-specific demethylase 4A (Homo sapiens), O75164; AlphaScreen JMJD2A-Tudor / H3K4me3 peptide binding; Potency, µM (titrated, usually from 114 µM), for the others: at the top dose activity change, negative = inhibition, usual class: inhibitors; 390,000 tested, 4.4% active; AID 504339, 2011; also: potency is read from the fitted curve at half-maximal effect; % is scaled to controls: 0 for no effect and ±100 for the full control effect; nearly all actives have a fitted effect of over 50% in size
CtBP-E1A inh = qHTS Assay for Inhibitors of the CtBP/E1A Interaction; 340,000 tested, 0.49% active; activity change, % (concentration not given with the values); AlphaScreen GST-E1A/His-CtBP binding, 1536-well; active compounds read low; in the data active = activity change below about -65%; inconclusive = mostly about -30% to -63%; also: % is scaled to controls: 0 for no effect and ±100 for the full control effect
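AlphaScreen with 125 nM GST-E1A and 125 nM His-CtBP (5X stocks) in Tris pH 8.0, 300 mM NaCl, BSA, Tween 20, TCEP. Compounds preincubated 2 h at 37 deg C, then glutathione donor/nickel acceptor beads added for 1 h at 37 deg C in dark.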
* hit, by the source's call; ? = inconclusive; . = no result shown; ! = repeats disagree; [ ] = another dose, or the depositor's remark. Most compounds without a hit are left out; they make up all but 10% or so of the library. Unless noted, calls follow the shape of the dose curve; as a rule, active = well fitted inhibition curve with a large enough effect; inconclusive = small, poorly fitted or top-dose-only effect; inactive = no such curve, though single readings can be large or run the other way.

SMILES | G9a inh | BAZ2B block | HP1b binding inh | Six1-Eya2 inh | JMJD2A Tudor | CtBP-E1A inh
Cc1cccc(C)c1NC(=O)C(=O)NCC(c1ccc2c(c1)OCO2)N1CCOCC1 (stereo not given) | 14%[59 µM] | 5% | 18%[57 µM] | . | -9% | .
CSc1nc2sc3c(c2c(=O)n1Cc1ccccc1)CCC(C(C)(C)C)C3 (stereo not given) | -34%[59 µM] | -15% | 21% | . | -4% | .
O=C(Nc1ccccc1)c1cccc(N2CCCS2(=O)=O)c1 | -26%[59 µM] | -2% | 37% | . | -9% | .
CC(C)Nc1nnc(SCC(=O)Nc2ccc3c(c2)C(=O)c2ccccc2C3=O)s1 | ? | ? | 2% | -74* | ? | 4
O=C(CC1C(=O)NCCN1Cc1ccccc1C(F)(F)F)NCCN1CCCCC1=O (stereo not given) | 40µM* | -9% | 60% | 5 | 18% | .
COc1ccc(/C=C2\CCc3ccccc3C2=O)cc1CN1CCOCC1 | 35µM* | ? | -20% | -8 | ? | ?
CN1CCN(C(=S)NC(=O)c2cccc(S(=O)(=O)N(C)C)c2)CC1 | 14µM* | -31% | -9% | 5 | -26% | 6
COc1ccc(/C=C/c2nc3ccccc3c(=O)n2-c2cccc(C(F)(F)F)c2)cc1 | -1%[59 µM] | 2% | 3% | . | -16% | .
Cc1ccc(Nc2nc(C(=O)N3CCC(C(=O)NCc4ccccc4)CC3)cs2)cc1 | 1% | -2% | 2% | -16 | -15% | 0
Cc1cc(C)c(NC(=O)C2CCN(C(=O)N3CCOc4ccccc43)CC2)c(C)c1 | 0%[59 µM] | -23% | 30% | . | -8% | .
COc1cccc(OCC(O)CN2CCN(c3ccccn3)CC2)c1 (stereo not given) | 45µM* | -9% | 24% | 2 | -27% | -16
CC(Sc1nnc(N)s1)C(=O)NNC(=O)c1cccc(Cl)c1 (stereo not given) | . | . | 33% | -3 | 6% | -4
Cc1occc1C(=O)NCc1ccc2c(c1)OCO2 | 11%[12.7 µM] | -5% | 6% | 0 | -29% | -3
Cc1ccc(C(=O)Nc2ccc(N3CCOCC3)cc2)cc1 | ? | 6% | 29% | -2 | -5% | 9
CC(=O)N1CCC2(CC1)C(C#N)=C(N)Oc1c2sc2nc(C)cc(C)c12 | 11µM* | -34% | 43% | -11 | -21% | 2
C#CCOCCOCCOCCNc1nc(N2CCN(C(=O)CCCCCCCCCCNC(=O)[C@H](CCCCN)n3cc(C[C@@H](C)CC)nn3)CC2)nc(N2CCN(C(=O)CCCCCCCCCCNC(=O)[C@@H]([C@H](C)O)n3cc(C)nn3)CC2)n1 | -4%[2.33 µM] | 50µM* | ? | -16 | 56µM* | -10
C#CCOCCOCCOCCNc1nc(N2CCN(C(=O)[C@H]([C@@H](C)CC)n3cc([C@@H](N)CC(C)C)nn3)CC2)nc(N2CCN(C(=O)[C@H](CCCCN)n3cc([C@@H](N)CO)nn3)CC2)n1 | ? | 79µM* | 30% | -6 | 79µM* | -14
C=CCNC(=O)c1ccc(C2SCC(=O)N2Cc2ccccc2)cc1 (stereo not given) | 50µM* | -17% | 27% | 0 | -2% | -3
CCOC(=O)C1CCN(C(=S)Nc2ccc(S(N)(=O)=O)cc2)CC1 | 10µM* | -3% | ? | 20 | ? | -8
O=C(N/N=C/c1ccc(O)cc1O)C(=O)N/N=C/c1ccc(O)cc1O | 28%[59 µM] | 35µM* | -7% | -68* | 2.5µM* | -92*
CC1(C)Cc2c(sc3ncn4c(=S)[nH]nc4c23)CO1 | 3.2µM* | 8% | ? | -2 | ? | -6
COc1cc(C2=NOC(C(=O)Nc3ccc4c(c3)OCO4)C2)cc(OC)c1OC (stereo not given) | 25µM* | -35% | 10% | -14 | -34% | -13
COc1ccc(NC(=O)CSc2nncn2C)cc1 | -3%[2.33 µM] | 6% | 36% | 7 | -4% | -2
CCCS(=O)(=O)NCCc1sc2nc(-c3ccc(F)cc3)nn2c1C | 10%[59 µM] | 1% | 36% | . | 7% | .
CCCc1cc(=O)[nH]c2nnc(SCC(=O)NC3CCCC3)n12 | 18µM* | 9% | 46% | 3 | 4% | 7
SMILES | G9a inh | BAZ2B block | HP1b binding inh | Six1-Eya2 inh | JMJD2A Tudor | CtBP-E1A inh
Cc1cccc(C)c1NC(=O)CCC(=O)N1Cc2ccccc2Oc2ncccc21 | -16%[59 µM] | 2%[57.1 µM] | 3% | . | -13% | .
Cc1ccc(/C([O-])=C(/C(=S)NCc2ccco2)[n+]2ccccc2)cc1 | 2.5µM* | -33% | . | . | . | .
CCN(CC)CCOC(=O)c1ccc(NC(=O)CCCN2C(=O)/C(=C/c3cccs3)SC2=S)cc1 | . | 16% | ? | -28 | 40µM* | 0
C=CCOc1cccc(CNc2ccc3[nH]c(=O)[nH]c3c2)c1 | 20µM* | ? | -25% | -16 | ? | 11
Cc1cc(C)nc(NN2C(=O)/C(=C/c3ccc(O)cc3)SC2=S)n1 | 28µM* | ? | -2% | -16 | ? | ?
CC1CCN(C(=O)c2ccc(CSc3nc4ccncc4n3Cc3ccc(F)cc3)cc2)CC1 | 79µM* | -8% | 19% | -3 | -20% | -6
Cc1c(-c2ccc(Br)cc2)[n+](=O)c2c(n1[O-])CCCCC2 | . | -2% | 6% | -10 | -10% | -4
COc1ccc(C2c3c(n(C)c4ccccc34)C(=O)N2CC(=O)Nc2ccc(C)c(Cl)c2)cc1 (stereo not given) | 12%[59 µM] | 0% | 14% | . | -36% | .
